NS1 inh – blocks influenza NS1 protein function | Potency, µM (series often up to 46.1 µM), without a hit: at the highest dose activity, positive = more growth | 270,000 compounds, 0.4% hits; note: potency is the fitted concentration of half-maximal effect; actives are rising curves; nearly all actives have a fitted effect of over 50% in size
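In this qHTS, NS1 from influenza A is expressed in budding yeast, where it slows growth. Cells are switched from glucose to 2% galactose medium (pH 6.0, -URA), treated with compound, and growth recovery is read at OD600.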
Cruzain noTriton – blocks cruzain activity in detergent-free assay. P25779. purified cruzain, Z-FR-AMC fluorescence, no detergent. Potency, µM, for the others: max response, negative = inhibition, actives largely listed as inhibitors. 200,000 compounds, 2.3% hits. AID 1476; active = well fitted curve in the direction sought with a large enough effect; inconclusive = small, poorly fitted or top-dose-only effect, or another doubt; inactive = no such curve, though single readings can be large; an effect the other way counts as inactive or inconclusive;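 note: potency is the fitted concentration of half-maximal effect; plate controls were enzyme without inhibitor for no effect and buffer without enzyme for full effect; nearly all actives have a fitted effect of over 40% in size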
Target sequence (P25779 123-467 limits assumed): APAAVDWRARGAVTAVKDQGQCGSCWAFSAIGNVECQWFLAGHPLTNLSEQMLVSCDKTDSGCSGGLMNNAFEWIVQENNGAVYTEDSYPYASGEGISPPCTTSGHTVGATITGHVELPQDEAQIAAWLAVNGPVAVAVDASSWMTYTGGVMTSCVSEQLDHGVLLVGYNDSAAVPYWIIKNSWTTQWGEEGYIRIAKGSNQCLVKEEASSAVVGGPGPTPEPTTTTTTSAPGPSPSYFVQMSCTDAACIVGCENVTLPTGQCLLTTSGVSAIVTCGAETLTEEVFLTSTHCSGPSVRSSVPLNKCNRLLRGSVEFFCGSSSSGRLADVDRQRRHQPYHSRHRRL
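Purified cruzain at 1.5 nM, pre-incubated 15 min with compound at room temperature in 100 mM sodium acetate pH 5.5, 5 mM DTT, 0.00005% Triton X-100. Reaction started with 2 uM Z-FR-AMC; AMC fluorescence increase over 60 s gives rate.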
Cruzain inh Det – inhibitors of Trypanosoma cruzi cruzain with detergent; P25779; purified cruzain, Z-FR-AMC fluorescence, 0.01% Triton; Potency, µM, for the others: max response, negative = inhibition, usual class: inhibitors; 200,000 compounds, 0.43% hits; AID 1478; active = well fitted curve in the direction sought with a large enough effect; inconclusive = small, poorly fitted or top-dose-only effect, or another doubt; inactive = no such curve, though single readings can be large; an effect the other way counts as inactive or inconclusive;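 note: potency is the fitted concentration of half-maximal effect; plate controls were neutral wells for no effect and buffer without enzyme for full effect; nearly all actives have a fitted effect of over 40% in size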
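Compounds were screened in titration against cruzain (1.5 nM) with 0.01% Triton X-100 to counter colloidal aggregation. Activity was the AMC fluorescence increase over 60 s after adding 2 uM Z-FR-AMC at pH 5.5.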
Flu NS1 inh – influenza NS1 function inhibition validation; AID 492980; influenza NS1 function cell assay, 15-point titration; activity change, negative = inhibition, % at 32.9 µM; shares compounds with NS1 inh; 1,400 tested, under 10 active; note: 0% is about no effect
Flu PR8 replic – reduces influenza A/PR/8/34 replication in MDCK cells. shares compounds with NS1 inh. MDCK infected influenza A/PR/8/34, virus titer TCID50; active compounds read low. virus titer (log TCID50), log10 TCID50 at 5 µM. 95 compounds, 30% hits. AID 504647; call rule not given here
* marks the source's active call; other numbers are inactive results; ? = inconclusive; / = no result shown. Shown is part of a subset that was picked to be rich in hits. Unless noted, calls come from the whole dose curve.

SMILES	NS1 inh	Cruzain noTriton	Cruzain inh Det	Flu NS1 inh	others
O=C(NC(=S)Nc1ccccc1N1CCCC1)c1ccccc1[N+](=O)[O-]	9.7%	2.5%	-6.3%	/
O=c1cc(O)nc2n1CCCS2	7.94µM*	-3.2%	1.7%	1.4
O=C(NCCN1C(=O)S/C(=C\c2ccc(F)cc2)C1=O)C1CCN(S(=O)(=O)c2cccs2)CC1	?	2.6%	-7.7%	2.2
Cc1cccc(OCCn2c(=O)n(C)c3ccccc32)c1	-110.8%	19.2%	0.3%	/
CC1CCCCN1C(=O)CSc1nnc2c(n1)[nH]c1ccc(F)cc12 (stereo not given)	-3.8%	/	/	/
CN(C)c1ncc2nc(-c3ccc(Cl)cc3)c(=O)n(Cc3cccs3)c2n1	/	-6.0%	8.4%	/
COc1ccc(Nc2nnc(SCC(=O)c3cc(C)n(CC4CCCO4)c3C)s2)cc1 (stereo not given)	?	-14.4%	-2.2%	3.0
COc1ccc(CSc2nc(O)cc(=O)n2CC(C)C)cc1F	3.55µM*	/	/	?
Cc1ccc(S(=O)(=O)Nc2ccccc2C=O)cc1	-44.0%	1.1%	-1.7%	/
CC(C)(C)N(Cc1ccccc1)C(=O)CCc1ccccc1	?	/	/	-32.6
COC(=O)C1=C(C)N(Cc2ccc(C)cc2)C(=O)/C1=C\c1ccc(O)c(OC)c1	10µM*	12.7%	-6.9%	?
CCOc1ccc(NC(=O)c2nn(C)c3c2COc2ccccc2-3)cc1	/	19.7%	-3.8%	/
Cc1cc2cc(CNC(=O)Nc3cccc(Cl)c3)ccc2n1C	?	12.6µM*	2.1%	16.3
Cc1ccc(C(=O)N/C(=C\c2ccc(-c3ccc(Br)cc3)o2)C(=O)NC2CCS(=O)(=O)C2)cc1 (stereo not given)	?	?	-1.5%	3.1
Cc1ccc([N+](=O)[O-])cc1NC(=O)c1ccc(C(C)(C)C)cc1	-43.9%	-1.7%	-1.2%	/
CN1CCN(c2ncc3nc(-c4cccs4)c(=O)n(CCc4ccccc4)c3n2)CC1	/	20.1%	-7.5%	/
CCOC(=O)c1ccc(NC(=O)Cc2noc3ccc(C)cc23)cc1	/	5.6%	-0.7%	/
Cc1ccc(NC(=O)CN2C(=O)S/C(=C/c3ccncc3)C2=O)cc1	-9.7%	/	/	/
C=CCn1c(COc2ccc(F)cc2)nnc1SCC(=O)N1CC(=O)Nc2ccccc21	-8.2%	-4.1%	-1.0%	/
C=CC(=O)OCCCCCCOC(=O)C=C	/	4.7%	2.6%	/
CCOc1ccc(C(=O)NCC(=O)OCC(=O)N2CCCCC2)cc1	1.9%	0.3%	-11.5%	/
Cc1nc2ccc(NC(=O)Cc3c(F)cccc3Cl)cc2s1	3.98µM*	/	/	3.6
CN(c1ccc(C(=O)N2CCCCC2)cc1)S(C)(=O)=O	14.1µM*	-1.9%	0.8%	4.9
Cc1nnc(-c2ccc(Oc3ccc(Br)cc3)c([N+](=O)[O-])c2)o1	3.5%	4.5%	-3.1%	/
CNc1ccc(O)cc1	/	-6.9%	-5.3%	/
SMILES	NS1 inh	Cruzain noTriton	Cruzain inh Det	Flu NS1 inh	others
Cc1cc(C(=O)COC(=O)c2ccc(N)c([N+](=O)[O-])c2)c(C)n1Cc1ccc2c(c1)OCO2	-1.1%	/	/	/
CCc1cccc(C)c1NC(=O)CCCSc1nc2ccccc2s1	-22.0%	-5.3%	-6.0%	/
CCOc1ccc(C(C)=O)cc1COc1cccnc1[N+](=O)[O-]	-69.5%	/	/	/
CCCCOc1cccc(C(=O)Nc2ccc(S(=O)(=O)Nc3nnc(CC)s3)cc2)c1	8.91µM*	/	/	11.5
Cc1nc2cnc(N3CCN(C)CC3)nc2n(-c2ccccc2)c1=O	/	-24.0%	-19.5%	/
COc1ccc(CCNC(=O)c2nc(SCc3ccc(C)cc3)ncc2Cl)cc1OC	/	?	0.8%	/
CC(C)Nc1nc(Cl)nc(Nc2ccccc2)n1	-4.3%	/	/	/
COc1ccc(C2CC(c3cccs3)=NN2c2ccc(C=O)cc2)cc1 (stereo not given)	11.2µM*	?	-4.3%	4.4
O=C(COC(=O)c1cc(-c2cccs2)nn1-c1ccccc1)Nc1ccc(Cl)c([N+](=O)[O-])c1	11.2µM*	?	-2.2%	-14.7
C(=NC1CCCCC1)=NC1CCCCC1	/	-4.0%	3.0%	/
CC1CCN(S(=O)(=O)c2ccc3nc(NCc4ccccc4)ccc3c2)CC1	/	-0.5%	-5.3%	/
Cc1nc(N2CCOCC2)c2c(C(=O)N3CCN(c4cc(Cl)ccc4C)CC3)c(C)oc2n1	/	?	-3.4%	/
Cn1cnnc1SCC(C)(C)NS(=O)(=O)c1ccc(Cl)cc1	?	/	/	-7.2
N#CC(Cc1ccc(O)c(O)c1)C(=O)N1CCc2ccccc21 (stereo not given)	3.1%	-7.8%	-9.7%	/
COc1cc2c(cc1OC)C1=NC(=O)CN1C(SCc1ccc(C)cc1)=N2	?	-9.1%	5.6%	/
O=C(Nc1cccc2ccccc12)c1ccccc1NS(=O)(=O)c1cccc2cccnc12	11.2µM*	-8.0%	-1.1%	?
COc1ccc(-c2cn[nH]c2-c2ccc(OCc3ccc([N+](=O)[O-])cc3)cc2O)cc1OC	?	/	/	-14.4
COC(=O)c1cc(Nc2nc3ccccc3nc2NS(=O)(=O)c2ccc(C)cc2)ccc1Cl	/	1.2%	-3.0%	/
O=C(CCn1ccc2cc(S(=O)(=O)N3CCCC3)ccc21)NCc1cccc(Br)c1	/	-3.5%	-4.9%	/
O=C(N/N=C/CCc1ccccc1)c1ccc(CN2c3cccc4cccc(c34)S2(=O)=O)cc1	8.91µM*	?	-1.3%	25.0
Oc1ccccc1C(Sc1nc2ccccc2s1)Sc1nc2ccccc2s1	-50.5%	-1.0%	-5.0%	/
COc1ccc(-n2c(=O)cnc3cnc(N4CCN(C)CC4)nc32)cc1	/	-10.2%	0.0%	/
Cc1ccc(S(=O)(=O)Nc2ccccc2-c2ccccc2NS(=O)(=O)c2ccc(C)cc2)cc1	10µM*	-3.1%	-7.1%	-35.2	Flu PR8 replic=8.5
Cc1cc2nc3c(=O)[nH]c(=O)nc-3n(CC(O)C(O)C(O)COP(=O)(O)O)c2cc1C (stereo not given)	/	-17.2%	-1.7%	/
COC(=O)c1ccc(C(NC(=O)OCc2ccccc2)/C(F)=C/[C@@H](C)C(=O)NCc2cc(F)cc(F)c2)cc1 (stereo not given in full)	/	-2.8%	-1.4%	/
SMILES	NS1 inh	Cruzain noTriton	Cruzain inh Det	Flu NS1 inh	others
Cc1ccc(N2CCN(Cc3nnc(-c4ccccc4F)o3)CC2)c(C)c1	/	?	-7.0%	/
O=C(O)CSc1cnc2ccccc2n1	15.8µM*	-11.6%	1.7%	7.1
COc1ccc2c(c1)O[C@@H](c1cccc(C(F)(F)F)c1)[C@H](OC(=O)NS(=O)(=O)c1ccc(C)cc1)C2=O	/	12.7%	-7.2%	/
CCc1ccc(NS(=O)(=O)c2c(-c3ccccc3)csc2C(=O)OC)cc1	/	?	-11.8%	/
COc1ccccc1NC(=O)CSc1nc(O)cc(=O)n1-c1ccccc1OC	10µM*	-0.1%	-23.6%	38.7
CC(C)(C)NC(=O)Cn1c(-c2nonc2N)nc2ccccc21	3.4%	-6.7%	0.9%	/

Screening results: PubChem BioAssay, National Center for Advancing Translational Sciences (NCATS)
